This is an account of results in PubChem BioAssay.

Assay [1] can be described thus: binders of probe aFSTL3 on microarray, primary screen, stem cell growth factor project, biochemical, small-molecule microarray, fluorescence 635/667 (AID 1064).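 Further: measures binding of the biotinylated anti-FSTL3 antibody to printed compounds.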 The settings on record: higher = more signal.
A short description of assay [2]: binders from COS7 lysate, DM2A8 probe, primary screen, torsin A project, cell lysate, small-molecule microarray, fluorescence 635/667 (AID 1065). The settings on record: higher = more signal, COS7 lysate expressing mutant human TOR1A.
A short description of assay [3]: binders of probe aFGF2 on microarray, primary screen, stem cell growth factor project, biochemical, small-molecule microarray, fluorescence 635/667 (AID 1067).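 Further: measures binding of biotinylated aFGF2 protein to printed compounds on slides; z-score merges feature fluorescence and signal-to-noise across triplicate slides.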 The settings on record: higher = more signal.
A short description of assay [4]: binders of probe aFGF10 on microarray, primary screen, stem cell growth factor project, biochemical, small-molecule microarray, fluorescence 635/667 (AID 1071).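 Further: score merges 667 nm spot intensity and signal to noise from triplicate slides.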 The settings on record: higher = more signal.
Assay [5] concerns the target Neurogenic locus notch homolog protein 2 (Homo sapiens) (UniProt Q04721). Kind of assay: Notch2 binders on small-molecule microarrays, primary screen, biochemical, small-molecule microarray, 635 nm fluorescence, stem cell growth factors (AID 1073). The settings on record: Notch2 binding, higher = more signal.
The target of assay [6] is Pro-neuregulin-1, membrane-bound isoform (Homo sapiens) (UniProt Q02297). As to the kind of experiment: NRG1 binders on small-molecule microarrays, primary screen, psychiatric disease protein project, biochemical, small-molecule microarray, fluorescence 635/667 (AID 1075).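 Further: score combines 667 nm spot fluorescence with signal to noise.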 The settings on record: NRG1 binding, 635 nm fluorescence, higher = more signal.
Assay [7] deals with Neuregulin-1 EGF-like domain. As to the kind of experiment: binders of neuregulin-1 EGF-like domain, primary screen, biochemical, small-molecule microarray, 635 nm fluorescence (AID 1081).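 Further: binding of the protein to compounds printed on small-molecule microarray slides.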 The settings on record: small-molecule microarray binding, higher = more signal.
A short description of assay [8]: FRG1 promoter luciferase signal modulators, primary screen, FRG1 inhibition for FSHD, cell-based, C2C12 myotubes, firefly/Renilla luciferase, luminescence (AID 1084). The settings on record: higher = more signal, called active from +8 up or from −8 down.
A short description of assay [9]: binders of probe aFST on microarray, primary screen, stem cell growth factor project, biochemical, small-molecule microarray, fluorescence 635/667 (AID 1086).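 Further: score merges 667 nm fluorescence with signal-to-noise of each printed compound spot.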 The settings on record: higher = more signal.
Assay [10] is described as follows: binders of probe aHhip on microarray, primary screen, stem cell growth factor project, biochemical, small-molecule microarray, fluorescence 635/667 (AID 1087).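 Further: score merges spot fluorescence at 667nm with spot signal to noise ratio.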 The settings on record: higher = more signal.

SMILES strings stand for the structures. Activity calls are given as the source filed them.

Pro-neuregulin-1, membrane-bound isoform (Homo sapiens), sequence (Q02297 whole entry, looked up, the tested form may be a part, canonical isoform): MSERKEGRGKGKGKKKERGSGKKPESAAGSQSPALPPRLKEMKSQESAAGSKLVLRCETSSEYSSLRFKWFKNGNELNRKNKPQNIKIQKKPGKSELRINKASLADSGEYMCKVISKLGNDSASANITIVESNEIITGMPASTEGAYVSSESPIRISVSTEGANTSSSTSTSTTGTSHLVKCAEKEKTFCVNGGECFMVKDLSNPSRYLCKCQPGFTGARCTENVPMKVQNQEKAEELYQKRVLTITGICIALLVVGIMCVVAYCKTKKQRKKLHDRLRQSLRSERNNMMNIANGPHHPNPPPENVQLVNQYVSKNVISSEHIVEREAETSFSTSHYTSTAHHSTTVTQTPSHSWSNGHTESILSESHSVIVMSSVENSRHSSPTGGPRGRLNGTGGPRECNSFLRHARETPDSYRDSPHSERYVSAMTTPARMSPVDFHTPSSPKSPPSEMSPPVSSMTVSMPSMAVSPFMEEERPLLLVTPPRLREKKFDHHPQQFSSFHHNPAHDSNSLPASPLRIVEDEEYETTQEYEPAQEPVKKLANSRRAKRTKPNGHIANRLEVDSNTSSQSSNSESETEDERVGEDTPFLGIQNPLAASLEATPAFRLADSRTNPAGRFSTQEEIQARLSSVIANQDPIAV
Neurogenic locus notch homolog protein 2 (Homo sapiens), sequence (Q04721 whole entry, looked up, canonical isoform): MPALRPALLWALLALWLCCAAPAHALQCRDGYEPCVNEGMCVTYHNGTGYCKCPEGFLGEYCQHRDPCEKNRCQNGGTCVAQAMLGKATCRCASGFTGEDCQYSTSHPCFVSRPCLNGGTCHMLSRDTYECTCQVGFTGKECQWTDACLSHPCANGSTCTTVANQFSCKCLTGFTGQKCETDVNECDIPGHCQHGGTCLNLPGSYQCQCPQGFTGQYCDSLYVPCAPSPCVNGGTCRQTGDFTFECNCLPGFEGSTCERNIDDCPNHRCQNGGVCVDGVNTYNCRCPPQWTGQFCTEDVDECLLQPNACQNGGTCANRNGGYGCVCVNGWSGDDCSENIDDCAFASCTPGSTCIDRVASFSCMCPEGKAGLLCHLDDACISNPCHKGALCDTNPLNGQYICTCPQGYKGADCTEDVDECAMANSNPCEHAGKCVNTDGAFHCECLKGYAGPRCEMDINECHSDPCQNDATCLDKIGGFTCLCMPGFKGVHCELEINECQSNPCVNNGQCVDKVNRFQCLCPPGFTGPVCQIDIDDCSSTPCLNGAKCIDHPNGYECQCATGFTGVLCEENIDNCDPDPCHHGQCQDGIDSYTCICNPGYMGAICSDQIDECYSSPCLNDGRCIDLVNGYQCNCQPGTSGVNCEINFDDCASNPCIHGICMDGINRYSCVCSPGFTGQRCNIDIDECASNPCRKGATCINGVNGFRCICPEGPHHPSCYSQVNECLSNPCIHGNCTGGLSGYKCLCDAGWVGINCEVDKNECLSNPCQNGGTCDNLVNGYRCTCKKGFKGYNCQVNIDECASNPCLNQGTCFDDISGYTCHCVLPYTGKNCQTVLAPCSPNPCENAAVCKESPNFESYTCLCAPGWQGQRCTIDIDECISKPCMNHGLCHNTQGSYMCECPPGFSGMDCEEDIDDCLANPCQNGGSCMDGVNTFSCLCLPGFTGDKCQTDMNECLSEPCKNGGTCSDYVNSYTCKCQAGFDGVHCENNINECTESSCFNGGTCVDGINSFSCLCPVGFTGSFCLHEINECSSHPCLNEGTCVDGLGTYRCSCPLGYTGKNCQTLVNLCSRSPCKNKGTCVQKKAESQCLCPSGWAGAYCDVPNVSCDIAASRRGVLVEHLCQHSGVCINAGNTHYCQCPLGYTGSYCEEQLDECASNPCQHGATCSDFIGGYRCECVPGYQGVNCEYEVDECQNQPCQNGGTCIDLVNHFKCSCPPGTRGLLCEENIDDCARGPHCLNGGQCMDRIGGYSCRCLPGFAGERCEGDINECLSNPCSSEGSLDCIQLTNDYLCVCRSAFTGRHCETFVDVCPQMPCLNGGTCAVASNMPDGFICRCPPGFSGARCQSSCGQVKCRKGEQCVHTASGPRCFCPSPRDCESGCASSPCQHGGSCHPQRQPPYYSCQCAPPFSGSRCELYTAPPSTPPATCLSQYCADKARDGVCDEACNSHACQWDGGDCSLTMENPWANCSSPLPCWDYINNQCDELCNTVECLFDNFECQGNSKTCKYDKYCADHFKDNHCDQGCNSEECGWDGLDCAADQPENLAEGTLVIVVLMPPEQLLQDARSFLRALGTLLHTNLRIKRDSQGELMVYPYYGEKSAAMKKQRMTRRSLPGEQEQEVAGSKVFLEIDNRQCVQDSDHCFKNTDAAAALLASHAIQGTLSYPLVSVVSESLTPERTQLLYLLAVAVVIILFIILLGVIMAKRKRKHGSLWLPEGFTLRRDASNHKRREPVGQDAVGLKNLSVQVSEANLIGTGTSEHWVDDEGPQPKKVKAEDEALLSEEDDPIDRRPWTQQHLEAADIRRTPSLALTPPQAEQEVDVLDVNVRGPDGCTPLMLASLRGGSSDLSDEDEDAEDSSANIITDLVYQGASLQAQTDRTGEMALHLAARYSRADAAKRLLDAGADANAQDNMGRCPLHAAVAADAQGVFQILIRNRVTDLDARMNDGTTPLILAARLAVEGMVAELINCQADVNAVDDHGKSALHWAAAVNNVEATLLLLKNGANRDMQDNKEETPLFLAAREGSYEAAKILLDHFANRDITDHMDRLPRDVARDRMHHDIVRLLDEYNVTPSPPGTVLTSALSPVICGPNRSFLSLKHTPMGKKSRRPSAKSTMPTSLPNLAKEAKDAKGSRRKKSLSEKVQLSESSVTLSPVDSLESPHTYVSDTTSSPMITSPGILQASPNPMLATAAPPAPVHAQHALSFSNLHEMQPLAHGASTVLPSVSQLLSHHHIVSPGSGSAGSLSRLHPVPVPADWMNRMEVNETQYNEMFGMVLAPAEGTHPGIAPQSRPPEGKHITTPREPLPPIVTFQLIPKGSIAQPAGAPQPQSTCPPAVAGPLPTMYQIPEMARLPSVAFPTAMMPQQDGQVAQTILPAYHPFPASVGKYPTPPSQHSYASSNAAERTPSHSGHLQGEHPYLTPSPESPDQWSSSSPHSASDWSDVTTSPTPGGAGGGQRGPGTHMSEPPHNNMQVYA

With `Cc1ccc(S(=O)(=O)OC[C@H]2CN3[C@H](c4ccc(Br)cc4)[C@@H](C)CC[C@H]3C(=O)O2)cc1`, the composite z-score in assay [1] is -0.307; in assay [2], 0.0709; in [3], -0.106; in assay [4], 0.255; in assay [5], 0.0993; in [6], 0.0865. The composite z-score in assay [7] is 1.01; in assay [9], -0.164; in [10], -0.191. The z-score in assay [8] was -0.636 (inactive).
Consider `CO[C@H]1COC(=O)[C@@H](C)COC(=O)[C@H](C)NC(=O)CC=C[C@H]1C`, for which the composite z-score in [1] is -0.451; in [2], 1.18; in [3], -0.0354; in [4] it was 0.222; in [5], 0.0126; in [6], -0.521. Besides, the composite z-score in [7] was 0.734; in [9], 0.101; in assay [10], -0.0557. In addition, in assay [8], the z-score is -0.53 (inactive).
On to `CCOC(=O)[C@H](CC(C)C)NC(=O)CCC1CC(OC(=O)NCCc2ccc(F)cc2)CC2(CCCC(COC(=O)NCCc3ccc(Cl)cc3)O2)O1` (stereo not given in full), for which the composite z-score was -0.543 in assay [1]; 1 in assay [2]; -0.0267 in [3]; 0.491 in assay [4]; 0.74 in assay [5]; 0.0742 in [6]. The composite z-score stood at 1.06 in [7], 0.197 in assay [9] and 0.208 in [10]. Moreover, the z-score in assay [8] is 1.57 (inactive).
With `CC1O[C@H]2C3=C(C(=O)[C@@H]4O[C@@H]4[C@H]3O)[C@@H]1C1[C@@H](C)OC=C3[C@H](O)C4O[C@@H]4C(=NOCc4ccccc4)[C@]312` (stereo not given in full), the composite z-score was -0.379 in assay [1]; -0.488 in assay [2]; -0.166 in [3]; 0.0246 in assay [4]; 0.112 in assay [5]; -0.505 in [6]. Further, the composite z-score in [7] is -0.0339; in assay [9] it was -0.123; in [10], -0.216. Also, in assay [8], the z-score was -1.15 (inactive).
In the case of `COC(=O)CC=C[C@@H](C)[C@@H](C=NOC(C)CN1CCCc2nc(C)c(C)cc21)OC` (stereo not given in full), the composite z-score in assay [1] was -0.111; in assay [2], 0.382; in [3] it was -0.121; in [4] it was 0.354; in assay [5], 0.401; in assay [6] it was -0.171. In addition, the results for the composite z-score in [7], in assay [9] and in assay [10] were 0.375, 0.0017 and -0.0237, respectively. The z-score in assay [8] is 0.422 (inactive).
For the compound `COC(=O)[C@@H]1CC[C@H](C)[C@@H](c2ccc(C)cc2)N1C(=O)c1ccc(C=NOC[C@@H](C)[C@H](OCc2ccccc2)C(C)C)cc1`, the composite z-score in assay [1] is -0.613; in assay [2], 0.191; in assay [3] it was -0.0707; in [4] it was 0.41; in [5], 1.13; in [6] it was 0.855. Also, the results for the composite z-score in assay [7], in [9] and in assay [10] were 1, 0.38 and 0.0373, respectively. In addition, the z-score in assay [8] was -0.229 (inactive).
Take `CCOC(=O)[C@H](CC(C)C)NC(=O)CCC1CC(OC(=O)NCCc2ccc(F)cc2)CC2(CCCC(COC(=O)NCCOc3ccccc3)O2)O1` (stereo not given in full): the composite z-score is -0.715 in assay [1]; -0.409 in [2]; -0.0909 in assay [3]; 0.704 in assay [4]; 1.25 in assay [5]; 0.996 in assay [6]. Besides, the results for the composite z-score in [7], in assay [9] and in assay [10] were 1.24, 0.283 and -0.374, respectively. Further, in assay [8], the z-score is 1.99 (inactive).
With `COc1cccc([C@H]2Oc3ccc(OC)cc3C(=NOC[C@@H](O)[C@H]3O[C@@H]4OC(C)(C)O[C@@H]4[C@H]3O)[C@@H]2O)c1`, the composite z-score in assay [1] is -0.117; in assay [2], 0.146; in [3], -0.0533; in assay [4], 0.289; in assay [5] it was 0.533; in assay [6], -0.242. Besides, the composite z-score in assay [7] was 0.54; in assay [9], 0.149; in assay [10] it was -0.194. The z-score in assay [8] is 5.07 (inactive).
As for `CO[C@H]1COC(=O)[C@@H](Cc2ccccc2)NC(=O)[C@@H](C)COC(=O)CCC[C@@H]1C`, the composite z-score in [1] is -0.388; in assay [2] it was 0.433; in assay [3] it was -0.0319; in assay [4] it was 0.286; in [5], 0.106; in assay [6], -0.203. In addition, the composite z-score is -0.361 in assay [7], 0.23 in assay [9] and -0.0391 in [10]. For the same compound, the z-score in assay [8] was -0.224 (inactive).
Turning to `CCCNC(=O)OC[C@H]1O[C@H](CCON=C(C)C)C=C[C@@H]1Oc1ccc(OC)cc1`, the composite z-score in [1] is 0.0684; in [2], -0.152; in assay [3] it was -0.0598; in assay [4] it was 0.332; in assay [5], -0.482; in [6], 0.0871. Further, the figures for the composite z-score in assay [7], in [9] and in assay [10] were -0.327, 0.139 and -0.226, respectively. For the same compound, in assay [8], the z-score is 0.534 (inactive).
On to `CC(C)(C)N1C(=O)[C@H]2[C@H]3[C@H](O)[C@H](O)CC(=NO[C@@H]4O[C@H](CO)[C@@H](O)[C@H](O)[C@H]4O)[C@H]3CC[C@H]2C1=O`, for which the composite z-score in assay [1] was -0.477; in assay [2], 0.128; in [3], -0.17; in assay [4], 0.569; in assay [5] it was 0.45; in [6] it was 0.947. Also, the composite z-score in assay [7] was 0.389; in assay [9] it was 0.263; in assay [10] it was -0.0994. For the same compound, in [8], the z-score is 0.599 (inactive).
With `CCOC(=O)NN=C1C[C@@H](O)[C@@H](O)[C@@H]2[C@@H]3C(=O)N(Cc4ccccc4)C(=O)[C@@H]3CC[C@H]12`, the composite z-score was -0.276 in assay [1]; 0.695 in assay [2]; -0.124 in assay [3]; 0.164 in [4]; 0.287 in [5]; -0.0283 in [6]. Further, the results for the composite z-score in assay [7], in assay [9] and in assay [10] were -0.699, 0.0387 and -0.223, respectively. The z-score in assay [8] was 1.08 (inactive).
In the case of `COc1ccc(COC(=O)NN=C2C[C@@H](O)[C@@H](O)[C@@H]3[C@@H]4C(=O)N(C5CCCCC5)C(=O)[C@@H]4CC[C@H]23)cc1`, the composite z-score in [1] was 1.21; in assay [2] it was 0.588; in assay [3], -0.0784; in [4], -0.396; in [5], -0.961; in assay [6], -0.255. The composite z-score in assay [7] is -0.194; in [9], 0.524; in assay [10], -0.409. Besides, the z-score in [8] is 0.248 (inactive).
In the case of `CO[C@H]1COC(=O)CC=C[C@@H](C)[C@H](OC)COC(=O)[C@@H]2CCCN2C(=O)CC=C[C@@H]1C`, the composite z-score in [1] was -0.479; in assay [2], 2.11; in assay [3], -0.17; in assay [4], -0.0728; in assay [5], -0.162; in assay [6], -0.591. Moreover, the composite z-score in assay [7] is 0.87; in assay [9], 0.374; in [10] it was -0.169. Moreover, the z-score in assay [8] is -0.273 (inactive).
With `O=C1CCCC=C1C(O)CCCCBr` (stereo not given), the composite z-score in assay [1] was 0.383; in assay [2] it was -0.0756; in assay [3], -0.0695; in assay [4], 0.0586; in assay [5], 0.948; in assay [6] it was 0.932. For the same compound, the composite z-score is 0.0079 in [7], 0.227 in [9] and -0.0994 in [10]. Besides, in assay [8], the z-score was 6.9 (inactive).
`C[C@@H]1NC(=O)[C@@H](C)COC(=O)[C@H](C)NC(=O)[C@@H](C)COC1=O`: the composite z-score in assay [1] is -0.537; in [2], 0.472; in assay [3] it was -0.121; in assay [4], 0.489; in [5] it was 0.51; in assay [6], -0.292. For the same compound, the composite z-score in assay [7] turned out to be 1.14; in [9], 0.253; in assay [10], 0.0623. Besides, the z-score in assay [8] is -3.49 (inactive).
